Where “and” joins values, the source holds several entries; their conditions need not be identical. Equal values may be shown once. A structure can be active in one record and inactive in another. Calls of active or inactive are those of the source. Rule for the calls: active = hit-call score of the fitted dose curve at least 0.9, where 1 is the maximum; inactive = score below 0.9.
Read-out: Interleukin-8 (IL8), CXCL8 (gene 3576)
Experiment: BSK_KF3CT_IL8: BioMAP Diversity Plus: KF3CT Assay for Interleukin-8 (IL8) Biomarker Activity (AID 2284254)
Conditions: primary human keratinocytes with fibroblasts
Protocol: BSK_KF3CT is a cell-based, multiplexed-readout assay that uses keratinocytes and foreskin fibroblasts, a human skin primary cell co-culture, with measurements taken at 24 hours after chemical dosing in a 96-well plate.BSK_KF3CT_IL8 is an assay component measured in the BSK_KF3CT assay. It measures IL-8 antibody related to regulation of gene expression using ELISA technology.Data from the assay component BSK_KF3CT_IL8 was analyzed at the endpoint, BSK_KF3CT_IL8, in the positive analysis fitting direction relative to DMSO as the negative control and baseline of activity. Using a type of binding reporter, gain or loss-of-signal activity can be used to understand protein changes. To generalize the intended target to other relatable targets, this assay endpoint is annotated to the 'cytokine' intended target family, where the subfamily is 'interleukins'.
The levels of cell surface (or secreted, indicated by the prefix "s") biomarker endpoints were measured by ELISA. Overt cytotoxicity to cells in confluent adherent cultures (all systems other than the BT system) was assessed by measuring total protein levels using sulforhodamine B (SRB) staining in parallel cultures at the time of biomarker measurements, indicated as SRB endpoints. For proliferation assays for adherent cell types, individual cell types are cultured at sub-confluence and relative cell numbers quantified by SRB staining at time points optimized for each system (48 h: 3C and CASM3C systems; 72 h: BT and HDF3CGF systems; 96 h: SAg system). SRB was performed by staining cells with 0.1% SRB after fixation with 10% TCA and reading wells at 560 nm.Viability and proliferation of PBMC (T cells) was quantified by Alamar Blue reduction for the SAg and BT systems. For PBMC viability (referred to as PBMC Cytotoxicity within the assay endpoint names), cells were plated (75,000/well in a 96-well plate) and then chemical samples added for 1 h before addition of activators, SEB and TSST-1 (20 ng/mL final concentration each). Cells were incubated for 90 h. Then, Alamar Blue (20 uL/well) (Invitrogen, Cat DAL1100) was added for 6 h, and the plates were read with a fluorescence microplate reader at 546/580 nm (excitation/emission). For PBMC proliferation, cells were plated and activated as above but incubated for only 16 h prior to addition of Alamar Blue. Plates were read after 6 h.

Row | SMILES | outcome | AC50
1 | O=S(=O)(O)C(F)(F)C(F)(F)C(F)(F)C(F)(F)C(F)(F)C(F)(F)C(F)(F)C(F)(F)C(F)(F)C(F)(F)F | inactive | –
2 | OCC(F)(F)C(F)(F)C(F)(F)C(F)(F)C(F)(F)C(F)(F)C(F)(F)C(F)(F)C(F)(F)C(F)(F)C(F)(F)F | inactive | –
3 | CCCCCCCCCCCC | – | 20 µM (active) and 27.3 µM (active)
4 | O=P(O)(O)CCC(F)(F)C(F)(F)C(F)(F)C(F)(F)C(F)(F)C(F)(F)F | inactive | –
5 | O=C(O)CCC(F)(F)C(F)(F)C(F)(F)C(F)(F)C(F)(F)C(F)(F)F | inactive | –
6 | CN(CCO)S(=O)(=O)C(F)(F)C(F)(F)C(F)(F)C(F)(F)C(F)(F)C(F)(F)C(F)(F)C(F)(F)F | inactive | 1.42 µM (active)
7 | CN(Cc1cnc2nc(N)nc(N)c2n1)c1ccc(C(=O)N[C@@H](CCC(=O)O)C(=O)O)cc1 | inactive | –
8 | O=C(O)CCC(F)(F)C(F)(F)C(F)(F)C(F)(F)C(F)(F)F | inactive | –
9 | Oc1c(Cl)cc(Cl)cc1Sc1cc(Cl)cc(Cl)c1O | inactive | –
10 | O=C1NS(=O)(=O)c2ccccc21 | inactive | –
11 | O=P(O)(O)CCC(F)(F)C(F)(F)C(F)(F)C(F)(F)C(F)(F)C(F)(F)C(F)(F)C(F)(F)F | inactive | –
12 | C=CC(=O)OCCC(F)(F)C(F)(F)C(F)(F)C(F)(F)C(F)(F)C(F)(F)C(F)(F)C(F)(F)F | inactive | 16.9 µM (active)
13 | O=C(O)C(F)(F)OC(F)(F)C(F)(F)OC(F)(F)C(F)(F)OC(F)(F)C(F)(F)C(F)(F)C(F)(F)F | inactive | –
14 | Oc1ccc(Cc2ccccc2O)cc1 | inactive | –
15 | O=C(CC(=O)C(F)(F)C(F)(F)C(F)(F)F)c1cccs1 | inactive | –
